According to the supplement of paper PMC7411054:

How the values were obtained:
Assay in all cases: phenotypically active (imaging signature differs from DMSO and reproducible) at any of 0.3-9 uM (binary (1 = active, 0 = inactive)); higher = active
Settings in all cases: treatment time: 24 h
A549-ACTB-RAB5A = test system: A549-ACTB-RAB5A
Method in brief: (§1)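 Fifteen reporter lines derived from A549, HepG2 and WPMY1 cells by gene editing, carrying BFP for segmentation plus GFP and RFP/FusionRed markers, were exposed to 0.3, 1, 3 or 9 µM for 24 h in four wells each and imaged live. Live-cell features from each well were normalised to solvent control wells. A well set counted as deviating when ≥3 of 4 wells lay beyond the 95th percentile of control Euclidean distances, and as reproducible when the median replicate Pearson correlation exceeded the 95th percentile of non-replicates. Phenotypic activity was assigned only when both criteria were met.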

A549-CANX-COX4 = test system: A549-CANX-COX4
Method in brief: as §1

A549-GM130-SQSTM1 = test system: A549-GM130-SQSTM1
Method in brief: as §1

A549-TP53BP1-CLTA = test system: A549-TP53BP1-CLTA
Method in brief: as §1

A549-TUBA1B-RELA = test system: A549-TUBA1B-RELA
Method in brief: as §1

HepG2-ACTB-RAB5A = test system: HepG2-ACTB-RAB5A
Method in brief: as §1

HepG2-CANX-COX4 = test system: HepG2-CANX-COX4
Method in brief: as §1

HepG2-GM130-SQSTM1 = test system: HepG2-GM130-SQSTM1
Method in brief: as §1

HepG2-TP53BP1-CLTA = test system: HepG2-TP53BP1-CLTA
Method in brief: as §1

HepG2-TUBA1B-RELA = test system: HepG2-TUBA1B-RELA
Method in brief: as §1

WPMY1-ACTB-RAB5A = test system: WPMY1-ACTB-RAB5A
Method in brief: as §1

WPMY1-CANX-COX4 = test system: WPMY1-CANX-COX4
Method in brief: as §1

WPMY1-GM130-SQSTM1 = test system: WPMY1-GM130-SQSTM1
Method in brief: as §1

WPMY1-TP53BP1-CLTA = test system: WPMY1-TP53BP1-CLTA
Method in brief: as §1

WPMY1-TUBA1B-RELA = test system: WPMY1-TUBA1B-RELA
Method in brief: as §1

Measured: phenotypically active

O=C1CCC[C@@H]2[C@H]3CCC[N+]4([O-])CCC[C@@H](CN12)[C@@H]34 (stereo not given in full) [Oxymatrine]
inactive: A549-ACTB-RAB5A 0 | A549-CANX-COX4 0 | A549-GM130-SQSTM1 0 | A549-TP53BP1-CLTA 0 | A549-TUBA1B-RELA 0 | HepG2-ACTB-RAB5A 0 | HepG2-CANX-COX4 0 | HepG2-GM130-SQSTM1 0 | HepG2-TP53BP1-CLTA 0 | HepG2-TUBA1B-RELA 0 | WPMY1-ACTB-RAB5A 0 | WPMY1-CANX-COX4 0 | WPMY1-GM130-SQSTM1 0 | WPMY1-TP53BP1-CLTA 0 | WPMY1-TUBA1B-RELA 0

COc1c2occc2cc2ccc(=O)oc12 [methoxsalen]
inactive: A549-ACTB-RAB5A 0 | A549-CANX-COX4 0 | A549-GM130-SQSTM1 0 | A549-TP53BP1-CLTA 0 | A549-TUBA1B-RELA 0 | HepG2-ACTB-RAB5A 0 | HepG2-CANX-COX4 0 | HepG2-GM130-SQSTM1 0 | HepG2-TP53BP1-CLTA 0 | HepG2-TUBA1B-RELA 0 | WPMY1-ACTB-RAB5A 0 | WPMY1-CANX-COX4 0 | WPMY1-GM130-SQSTM1 0 | WPMY1-TP53BP1-CLTA 0 | WPMY1-TUBA1B-RELA 0

NS(=O)(=O)c1cc2c(cc1Cl)NC(C1CC3C=CC1C3)NS2(=O)=O (stereo not given) [cyclothiazide]
inactive: A549-ACTB-RAB5A 0 | A549-CANX-COX4 0 | A549-GM130-SQSTM1 0 | A549-TP53BP1-CLTA 0 | A549-TUBA1B-RELA 0 | HepG2-ACTB-RAB5A 0 | HepG2-CANX-COX4 0 | HepG2-GM130-SQSTM1 0 | HepG2-TP53BP1-CLTA 0 | HepG2-TUBA1B-RELA 0 | WPMY1-ACTB-RAB5A 0 | WPMY1-CANX-COX4 0 | WPMY1-GM130-SQSTM1 0 | WPMY1-TP53BP1-CLTA 0 | WPMY1-TUBA1B-RELA 0

CN1C(CSCC(F)(F)F)Nc2cc(Cl)c(S(N)(=O)=O)cc2S1(=O)=O (stereo not given) [polythiazide]
inactive: A549-ACTB-RAB5A 0 | A549-CANX-COX4 0 | A549-GM130-SQSTM1 0 | A549-TP53BP1-CLTA 0 | A549-TUBA1B-RELA 0 | HepG2-ACTB-RAB5A 0 | HepG2-CANX-COX4 0 | HepG2-GM130-SQSTM1 0 | HepG2-TP53BP1-CLTA 0 | HepG2-TUBA1B-RELA 0 | WPMY1-ACTB-RAB5A 0 | WPMY1-CANX-COX4 0 | WPMY1-GM130-SQSTM1 0 | WPMY1-TP53BP1-CLTA 0 | WPMY1-TUBA1B-RELA 0

CCCc1nc(C)c2c(C)nc3ccc(OC)nc3n12
inactive: A549-ACTB-RAB5A 0 | A549-CANX-COX4 0 | A549-GM130-SQSTM1 0 | A549-TP53BP1-CLTA 0 | A549-TUBA1B-RELA 0 | HepG2-ACTB-RAB5A 0 | HepG2-CANX-COX4 0 | HepG2-GM130-SQSTM1 0 | HepG2-TP53BP1-CLTA 0 | HepG2-TUBA1B-RELA 0 | WPMY1-ACTB-RAB5A 0 | WPMY1-CANX-COX4 0 | WPMY1-GM130-SQSTM1 0 | WPMY1-TP53BP1-CLTA 0 | WPMY1-TUBA1B-RELA 0

CCOCCn1c(N2CCCN(C)CC2)nc2ccccc21 [emedastine]
inactive: A549-ACTB-RAB5A 0 | A549-CANX-COX4 0 | A549-GM130-SQSTM1 0 | A549-TP53BP1-CLTA 0 | A549-TUBA1B-RELA 0 | HepG2-ACTB-RAB5A 0 | HepG2-CANX-COX4 0 | HepG2-GM130-SQSTM1 0 | HepG2-TP53BP1-CLTA 0 | HepG2-TUBA1B-RELA 0 | WPMY1-ACTB-RAB5A 0 | WPMY1-CANX-COX4 0 | WPMY1-GM130-SQSTM1 0 | WPMY1-TP53BP1-CLTA 0 | WPMY1-TUBA1B-RELA 0

CC(=O)NCCCS(=O)(=O)O [acamprosate]
inactive: A549-ACTB-RAB5A 0 | A549-CANX-COX4 0 | A549-GM130-SQSTM1 0 | A549-TP53BP1-CLTA 0 | A549-TUBA1B-RELA 0 | HepG2-ACTB-RAB5A 0 | HepG2-CANX-COX4 0 | HepG2-GM130-SQSTM1 0 | HepG2-TP53BP1-CLTA 0 | HepG2-TUBA1B-RELA 0 | WPMY1-ACTB-RAB5A 0 | WPMY1-CANX-COX4 0 | WPMY1-GM130-SQSTM1 0 | WPMY1-TP53BP1-CLTA 0 | WPMY1-TUBA1B-RELA 0

CN([C@H]1c2cc(OCCCC(F)(F)F)ccc2OC(C)(C)[C@@H]1O)S(C)(=O)=O
inactive: A549-ACTB-RAB5A 0 | A549-CANX-COX4 0 | A549-GM130-SQSTM1 0 | A549-TP53BP1-CLTA 0 | A549-TUBA1B-RELA 0 | HepG2-ACTB-RAB5A 0 | HepG2-CANX-COX4 0 | HepG2-GM130-SQSTM1 0 | HepG2-TP53BP1-CLTA 0 | HepG2-TUBA1B-RELA 0 | WPMY1-ACTB-RAB5A 0 | WPMY1-CANX-COX4 0 | WPMY1-GM130-SQSTM1 0 | WPMY1-TP53BP1-CLTA 0 | WPMY1-TUBA1B-RELA 0

C#C[C@]1(O)CC[C@H]2[C@@H]3CCC4=CC(=NO)CC[C@@H]4[C@H]3CC[C@@]21CC [norelgestromin]
inactive: A549-ACTB-RAB5A 0 | A549-CANX-COX4 0 | A549-GM130-SQSTM1 0 | A549-TP53BP1-CLTA 0 | A549-TUBA1B-RELA 0 | HepG2-ACTB-RAB5A 0 | HepG2-CANX-COX4 0 | HepG2-GM130-SQSTM1 0 | HepG2-TP53BP1-CLTA 0 | HepG2-TUBA1B-RELA 0 | WPMY1-ACTB-RAB5A 0 | WPMY1-CANX-COX4 0 | WPMY1-GM130-SQSTM1 0 | WPMY1-TP53BP1-CLTA 0 | WPMY1-TUBA1B-RELA 0

CCCCCCCCCCCCCCCC(=O)C(F)(F)F
inactive: A549-ACTB-RAB5A 0 | A549-CANX-COX4 0 | A549-GM130-SQSTM1 0 | A549-TP53BP1-CLTA 0 | A549-TUBA1B-RELA 0 | HepG2-ACTB-RAB5A 0 | HepG2-CANX-COX4 0 | HepG2-GM130-SQSTM1 0 | HepG2-TP53BP1-CLTA 0 | HepG2-TUBA1B-RELA 0 | WPMY1-ACTB-RAB5A 0 | WPMY1-CANX-COX4 0 | WPMY1-GM130-SQSTM1 0 | WPMY1-TP53BP1-CLTA 0 | WPMY1-TUBA1B-RELA 0

NS(=O)(=O)c1cc2c(cc1Cl)N=C(CSCc1ccccc1)NS2(=O)=O [benzthiazide]
inactive: A549-ACTB-RAB5A 0 | A549-CANX-COX4 0 | A549-GM130-SQSTM1 0 | A549-TP53BP1-CLTA 0 | A549-TUBA1B-RELA 0 | HepG2-ACTB-RAB5A 0 | HepG2-CANX-COX4 0 | HepG2-GM130-SQSTM1 0 | HepG2-TP53BP1-CLTA 0 | HepG2-TUBA1B-RELA 0 | WPMY1-ACTB-RAB5A 0 | WPMY1-CANX-COX4 0 | WPMY1-GM130-SQSTM1 0 | WPMY1-TP53BP1-CLTA 0 | WPMY1-TUBA1B-RELA 0
